Test results: PubChem BioAssay (Tox21)
Records with an inconclusive call do not appear. Values without a mark were called inactive. Active and inactive are the calls of the source. The call rests on the fitted dose curve; in most records, active means well fitted activation curve with a large enough effect in the signal ratio in the repeat runs (not every such curve was filed as active); inconclusive means weak or mixed curves; inactive means flat fitted curve, though single readings scatter; the % refers to the signal ratio.

Test: qHTS assay to identify small molecule agonists of H2AX (AID 1224845)
Settings: CHO-K1 phospho-H2AX Ser139 HTRF, 3 h; series mostly up to 154 µM; activation (H2AX phosphorylation): at the top concentration
From the text: National Center for Advancing Translational Sciences [NCATS]
NIH Chemical Genomics Center [NCGC]
U.S. Environmental Protection Agency [EPA]
National Institutes of Environmental Health Sciences [NIEHS]
National Toxicology Program [NTP]
U.S. Food and Drug Administration [FDA]
HTRF phospho-H2AX (Ser139) assay (Cisbio Bioassays, US) enables the quantitative detection of the histone variant H2AX when phosphorylated on serine 139. When double-stranded DNA breaks, either by ionizing radiation or endogenous physiological processes, H2AX becomes phosphorylated at Ser139. This phospho-Ser139 serves as a sensitive biomarker for the detection of such breaks, localizing the site of DNA repair. So, HTRF phospho-H2AX Ser139 is a pertinent assay to study genome stability, the cell cycle, DNA repair, and it serves as a biomarker for cancer, and to understand aging. Wild type CHO-K1 cells were used to identify the inducers of Phospho-H2AX Ser 139 from the Tox21 10K compound collections.
Tox21 Assay Protocol Summary:
The CHO-K1 cells suspended in culture medium containing 10% FBS were dispensed at 1000 cells/ 3 ul/well in 1536-well white wall/solid bottom plates (Greiner Bio-One North America, NC) using a Multidrop Combi (Thermo Fisher Scientific Inc., Waltham, MA). After the assay plates were incubated at 37C overnight, 23 nl of compounds at 15 concentrations (from 5-48 columns) or positive control (from 1 to 4 columns) were transferred to the assay plates using a Pintool station (Wako, San Diego, CA) into each well resulting in a final DMSO concentration of 0.76%. After 3hr incubation at 37C, 1 uL/well Supplemented Lysis buffer (diluted 100 fold blocking reagent in lysis buffer) (HTRF Phospho-H2A.X (S139) Assay kit from Cisbio US Inc., Bedford, MA) was added using a Flying Reagent Dispenser (FRD) (Aurora Discovery, CA). After 10sec spin at 1000 rpm in a plate centrifuge, the assay plates were incubated at room temperature for 30 min. Then followed by the addition of 1 uL/well detection buffer (containing a mixture of two antibodies, one labeled with cryptate, Anti pH2AX (S139)-K and another labeled with d2, Anti H2AX-d2) using FRD. After incubation at room temperature for 24 hr, the time resolved fluorescence at excitation 320 nm and emissions at 665 nm and 620 nm was measured using an Envision plate reader (PerkinElmer, Waltham, MA).
On the % scale 0 is the no-effect control and ±100 the full control effect; potency means the concentration at half of the fitted maximal effect.

Compound | activation (H2AX phosphorylation) | Potency
Cc1nn(-c2cc(NS(C)(=O)=O)c(Cl)cc2Cl)c(=O)n1C(F)F | -1.69% | –
CC(C)Br | -1.66% | –
Cc1ccc2cc3c(ccc4ccccc43)c3c2c1CC3 | 2.14% [at 70.9 µM] | –
c1csc(-c2ccc(-c3cccs3)s2)c1 | 0.267% | –
CCCCn1cc[n+](C)c1 (tested in a mixture with another compound) | -3.09% | –
CN=C=O | 0.0855% | –
O=C(CCCCl)c1ccc(F)cc1 | 0.0512% [at 70.9 µM] | –
CCC[CH2][Sn]([CH2]CCC)([O]C(C)=O)[O]C(C)=O | – | 906 nM (active)
CC(=O)[O-].CC(=O)[O-].CC(=O)[O-].[Cr+3] | 2.85% | –
O=C(Cl)c1ccccc1F | 2.29% | –
COP(=O)(OC)O/C(=C\Cl)c1cc(Cl)c(Cl)cc1Cl | 0.539% | –
CSC1=N[C@@](C)(c2ccccc2)C(=O)N1Nc1ccccc1 | -3.49% | –
CC(C)(C)c1ccc(OP(=O)(Oc2ccccc2)Oc2ccccc2)cc1 | -6.03% | –
Oc1cccc(Cl)c1Cl | 10% | –
CN | 0.163% | –
COC(=O)c1ccccc1S(=O)(=O)NC(=O)Nc1nc(C)nc(OC)n1 | -1.58% | –
O=c1[nH]c(Cl)c(Cl)cc1Cl | 5.92% | –
NC1CCC(CC2CCC(N)CC2)CC1 (stereo not given) | -0.314% | –
CCC(C)Nc1c([N+](=O)[O-])cc(C(C)(C)C)cc1[N+](=O)[O-] (stereo not given) | -3.82% | –
CNC(=O)CSP(=O)(OC)OC | 0.713% | –

Compound | activation (H2AX phosphorylation) | Potency
N#Cc1c[nH]cc1-c1cccc2c1OC(F)(F)O2 | -0.587% | –
C#CC1(O)CCCCC1 | 1.02% | –
N#CCCl | -1.5% | –
CCO/N=C(\CC)C1=C(O)CC(c2c(C)cc(C)cc2C)CC1=O (stereo not given) | -3.55% | –
[Cl-].[Cl-].[Cl-].[Yb+3] | 0.793% | –
ClCBr | -0.281% | –
CC[N+]1(CC)CCC(OC(=O)C(O)(c2ccccc2)c2ccccc2)C1 (stereo not given) | -3.19% [at 70.9 µM] | –
CCN(CC)C(=S)S | 11.9% | –
CN1[C@@H]2CC[C@H]1CC(O)C2 (stereo not given in full) | -3.1% | –
Cc1cc2c3c(c1)C(c1ccccc1)=N[C@@H](NC(=O)c1ccncc1)C(=O)N3CC2 | 0.309% | –
CC(C)C(Nc1ccc(C(F)(F)F)cc1Cl)C(=O)OC(C#N)c1cccc(Oc2ccccc2)c1 (stereo not given) | -3.34% | –
N#Cc1ccc(N(CC(N)=O)CC(F)(F)F)cc1C(F)(F)F | -3.29% | –
O=[N+]([O-])c1ccccc1-c1ccccc1 | -2.35% | –
CCOP(=S)(OCC)Oc1cc(C)nc(N(CC)CC)n1 | -2.88% | –
CCCCCCCCCCCCCCn1cc[n+](C)c1 | -8.6% | –
COCCC#N | -1.56% | –
CC(Cc1ccc(OCC(=O)O)cc1)NCC(O)c1csc(C(F)(F)F)n1 (stereo not given) | 0.631% | –
Nc1nc(N)nc(Cl)n1 | -1.01% | –
O.O.O.O.O.O.O.O=S(=O)([O-])[O-].[Co+2] | 1.93% | –
c1ccc2nc(N3CCNCC3)ccc2c1 | -4.05% [at 70.9 µM] | –
